Data: ChEMBL document CHEMBL3433997, “St. Jude Leishmania screening dataset” (2016)
Several values for one entry are separate records, joined by “and”; a condition that tells them apart may be missing. Equal entries are not always repeated.

Each compound was assayed against Solute carrier family 2, facilitated glucose transporter member 1 (Homo sapiens) (UniProt P11166) (assay: ST_JUDE_LEISH: Cytotoxicity at 2uM final concentration against transgenic Leishmania Mexicana promastigotes LmGLUT1 that are glucose transport deficient and complemented with the human glucose transporter GLUT1. Activity is measured by DNA content using SYBR green in vitro).
Type: functional

Chain of Solute carrier family 2, facilitated glucose transporter member 1 (Homo sapiens) (P11166 whole entry): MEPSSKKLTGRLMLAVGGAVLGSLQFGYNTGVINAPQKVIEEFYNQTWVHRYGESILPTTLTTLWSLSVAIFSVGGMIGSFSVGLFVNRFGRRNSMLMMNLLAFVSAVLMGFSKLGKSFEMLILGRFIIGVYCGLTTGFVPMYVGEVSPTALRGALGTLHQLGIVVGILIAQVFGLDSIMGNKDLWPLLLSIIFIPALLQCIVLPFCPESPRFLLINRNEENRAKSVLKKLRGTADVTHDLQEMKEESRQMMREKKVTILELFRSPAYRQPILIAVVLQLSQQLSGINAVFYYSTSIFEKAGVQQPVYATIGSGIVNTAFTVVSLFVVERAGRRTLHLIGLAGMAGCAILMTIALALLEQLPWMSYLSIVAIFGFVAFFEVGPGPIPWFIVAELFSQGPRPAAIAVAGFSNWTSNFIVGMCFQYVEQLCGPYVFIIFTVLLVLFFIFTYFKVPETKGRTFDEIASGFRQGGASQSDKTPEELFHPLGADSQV

Row | SMILES | inhibition
1 | CC(NC(=O)c1ccc(O)c(-c2ccc(Cl)c(Cl)c2)c1)C(=O)NCCN1CCOCC1 (stereo not given) | 1.85%
2 | O=C(/C=C/c1ccc(Cl)c(Cl)c1)NCC[C@@H]1C[C@H]1CCN1CCC(c2c[nH]c3ccccc23)CC1 | 9.6%
3 | COC(=O)C1(NC(=O)c2ccc(-n3nc(C)c(-c4ccccc4)c3N)cc2)CCCC1 | 2.04%
4 | Cc1ccc(CON2C(N)=NC(N)=NC2(C)C)c(Cl)c1.Cc1ccc(CON2C(N)=NC(N)=NC2(C)C)cc1Cl | 2.94%
5 | O=C(C=Cc1ccc(Cl)c(Cl)c1)NCCCCCN1CCC(CCNS(=O)(=O)c2ccc(Br)cc2)CC1 | 2.45%
6 | COc1ccc2[nH]ccc(=NN=Cc3ccc(Cl)cc3)c2c1 | 1.86%
7 | Cc1[nH]c(C)c(-c2ccc(Oc3ccc(F)cc3)cc2)c(=O)c1Cl | 4.38%
8 | O=C(NC1CCN(Cc2ccccc2)CC1)c1cc(-c2ccncc2)nc2ccc(Cl)cc12 | 4.96%
9 | COC(=O)c1ccc(C2OC3(C(=O)c4ccccc4C3=O)C(OC)=C2Cl)cc1C(C)=O (stereo not given) | -2.44%
10 | O=C(NC1CCCCC1)N(Cc1ccc(-c2ccc(CNCc3ccc4c(c3)OCO4)cc2)cc1)C1CCN(Cc2ccccc2)CC1 | 2.03%
11 | O=C(NC1CCN(Cc2ccccc2)CC1)c1cc(-c2cccnc2)nc2ccc(Cl)cc12 | 8.75%
12 | CC(C)CNCc1cccc(-c2ccc(CNc3ccc(C(=O)c4ccccc4)cc3)cc2)c1 | 1.27%
13 | CCCN(CCC)C(C)CCC(C)Nc1c2ccc(Cl)cc2nc2ccc(OC)cc12 (stereo not given) | 1.91%
14 | O=C(/C=C/c1ccc(Cl)cc1Cl)N1CCC(CCN2CCC(c3c[nH]c4ccccc34)CC2)CC1 | 3.54%
15 | Cc1ccccc1OCC(O)CNC1CCC(NCC(O)COc2ccccc2C)CC1 (stereo not given) | 10.2%
16 | COc1ccc(C(=O)Nc2nonc2-c2ccc(OC)c(OC)c2)cc1Cl | -0.82%
17 | O=C(Nc1ccc([N+](=O)[O-])cc1)c1nn(-c2ccccc2)cc1/N=C/c1cccc(O)c1 | -0.62%
18 | CCCCSc1c(CNCCCCCCNCc2ccc3ccccc3c2SCCCC)ccc2ccccc12 | 10.7%
19 | CCn1c(-c2nonc2N)nc2c(-c3cccc(NC(=O)NC45CC6CC(CC(C6)C4)C5)c3)ncc(OCCCN)c21 | 2.53%
20 | Cc1csc2nc(-c3ccccn3)nc(Nc3ccncn3)c12 | 1.73%

Row | SMILES | inhibition
21 | CC1CN(Cc2ccc(-c3ccc(-c4nc5cc(F)ccc5[nH]4)cc3)cc2)CC(C)O1 (stereo not given) | 6%
22 | Nc1cnc(C#Cc2cc3ncnc(N(CCN4CCOCC4)c4ccc(OCc5cccc(F)c5)c(Cl)c4)c3s2)cn1 | 1.16%
23 | COc1cccc(CNC[C@@H](O)[C@H](Cc2ccccc2)NC(=O)c2cc(N3CCCC3=O)c3[nH]cc(C(C)C)c3c2)c1 | 1.26%
24 | COc1cc(Nc2nccc(Nc3ccc4c(C)n[nH]c4c3)n2)cc2ccccc12 | 5.04%
25 | CC(=O)Nc1cccc(C(=O)Nc2ccc(-c3cccc(-c4nc5cccc(C)c5[nH]4)c3)cc2)c1 | 0.48%
26 | COc1cc(OC)c(OC)cc1C=NN=c1cc(C)[nH]c2ccccc12 | 1.25%
27 | Cn1cncc1CCCN(Cc1ccc(-c2ccc(C(F)(F)F)cc2)cc1)C(=O)Cn1c(CCc2cccc(F)c2F)cc(=O)c2cccnc21 | 2.28%
28 | CC(C)(C)c1cc(C(=O)N2CCN(c3ccc(C(F)(F)F)cn3)CC2)n(Cc2ccc(F)cc2)n1 | -1.9%
29 | Clc1cc(Nc2ncnc3sc(C#C[C@H]4CCCN4)cc23)ccc1OCc1cccnc1Cl | 3.83%
30 | CCc1ccc(OCCCON2C(=N)N=C(N)NC2(C)C)cc1 | -1.61%
31 | COCCNC(=O)c1ccc(OC2CCN(Cc3ccc(F)c(F)c3)CC2)c(Cl)c1 | 0.95%
32 | O=C(Nc1cccc2ccccc12)N1CCC(NS(=O)(=O)c2cccc(C(F)(F)F)c2)CC1 | 0.57%
33 | CN(Cc1cnc2nc(N)nc(N)c2n1)c1ccc(C(=O)N[C@@H](CCC(=O)O)C(=O)O)cc1 | 3.29% and 4.83% and 0.58%
34 | COc1ccc2nccc([C@@H](O)CN3CCC(NC(=O)/C=C/c4cccc(C)c4)CC3)c2c1 | 11%
35 | Cc1ccc(-c2cc(C(=O)Nc3ccc(S(=O)(=O)N4CC(C)OC(C)C4)cc3)[nH]n2)c(O)c1 (stereo not given) | 3.32%
36 | COc1ccc(NC(=O)[C@H](Cc2ccccc2)Nc2cc(C)nc(Nc3ccccc3)n2)cc1 | 12.3%
37 | Cn1cc(CN2CCCC(COC(c3ccccc3)c3ccccc3)C2)cn1 (stereo not given) | 1.48%
38 | Cc1nnsc1C(=O)Nc1ccc(-c2ccc(-c3nc4ccccc4[nH]3)s2)cc1 | 4.65%
39 | Cc1[nH]c(C)c(-c2ccc(CCc3cccc(C(F)(F)F)c3)nc2)c(=O)c1Cl | 2.83%
40 | CC(C)C(=O)Nc1c(F)cc(F)cc1CCc1ccc(O)cc1 | 7.29%

What follows are compounds tested against Hexose transporter 1 (Plasmodium falciparum) (UniProt O97467) (assay: ST_JUDE_LEISH: Cytotoxicity at 2uM final concentration against transgenic Leishmania Mexicana promastigotes LmPfHT that are glucose transport deficient and complemented with the Plasmodium falciparum hexose transporter. Activity is measured by DNA content using SYBR green in vitro).
Type: functional

Row | SMILES | inhibition
41 | CC(NC(=O)c1ccc(O)c(-c2ccc(Cl)c(Cl)c2)c1)C(=O)NCCN1CCOCC1 (stereo not given) | 2.13%
42 | O=C(/C=C/c1ccc(Cl)c(Cl)c1)NCC[C@@H]1C[C@H]1CCN1CCC(c2c[nH]c3ccccc23)CC1 | 8.4%
43 | COC(=O)C1(NC(=O)c2ccc(-n3nc(C)c(-c4ccccc4)c3N)cc2)CCCC1 | 2.33%
44 | Cc1ccc(CON2C(N)=NC(N)=NC2(C)C)c(Cl)c1.Cc1ccc(CON2C(N)=NC(N)=NC2(C)C)cc1Cl | 4.84%
45 | O=C(C=Cc1ccc(Cl)c(Cl)c1)NCCCCCN1CCC(CCNS(=O)(=O)c2ccc(Br)cc2)CC1 | 1.43%
46 | COc1ccc2[nH]ccc(=NN=Cc3ccc(Cl)cc3)c2c1 | 3.19%
47 | Cc1[nH]c(C)c(-c2ccc(Oc3ccc(F)cc3)cc2)c(=O)c1Cl | 4.42%
48 | O=C(NC1CCN(Cc2ccccc2)CC1)c1cc(-c2ccncc2)nc2ccc(Cl)cc12 | 3.26%
49 | COC(=O)c1ccc(C2OC3(C(=O)c4ccccc4C3=O)C(OC)=C2Cl)cc1C(C)=O (stereo not given) | -0.79%
50 | O=C(NC1CCCCC1)N(Cc1ccc(-c2ccc(CNCc3ccc4c(c3)OCO4)cc2)cc1)C1CCN(Cc2ccccc2)CC1 | 1.63%
51 | O=C(NC1CCN(Cc2ccccc2)CC1)c1cc(-c2cccnc2)nc2ccc(Cl)cc12 | 6.45%
52 | CC(C)CNCc1cccc(-c2ccc(CNc3ccc(C(=O)c4ccccc4)cc3)cc2)c1 | 0.62%
53 | CCCN(CCC)C(C)CCC(C)Nc1c2ccc(Cl)cc2nc2ccc(OC)cc12 (stereo not given) | 2.78%
54 | O=C(/C=C/c1ccc(Cl)cc1Cl)N1CCC(CCN2CCC(c3c[nH]c4ccccc34)CC2)CC1 | 4.28%
55 | Cc1ccccc1OCC(O)CNC1CCC(NCC(O)COc2ccccc2C)CC1 (stereo not given) | 10.5%
56 | COc1ccc(C(=O)Nc2nonc2-c2ccc(OC)c(OC)c2)cc1Cl | -0.18%
57 | O=C(Nc1ccc([N+](=O)[O-])cc1)c1nn(-c2ccccc2)cc1/N=C/c1cccc(O)c1 | -1.47%
58 | CCCCSc1c(CNCCCCCCNCc2ccc3ccccc3c2SCCCC)ccc2ccccc12 | 5.83%
59 | CCn1c(-c2nonc2N)nc2c(-c3cccc(NC(=O)NC45CC6CC(CC(C6)C4)C5)c3)ncc(OCCCN)c21 | 1.83%
60 | Cc1csc2nc(-c3ccccn3)nc(Nc3ccncn3)c12 | 3.39%

Row | SMILES | inhibition
61 | CC1CN(Cc2ccc(-c3ccc(-c4nc5cc(F)ccc5[nH]4)cc3)cc2)CC(C)O1 (stereo not given) | 6.63%
62 | Nc1cnc(C#Cc2cc3ncnc(N(CCN4CCOCC4)c4ccc(OCc5cccc(F)c5)c(Cl)c4)c3s2)cn1 | 0.42%
63 | COc1cccc(CNC[C@@H](O)[C@H](Cc2ccccc2)NC(=O)c2cc(N3CCCC3=O)c3[nH]cc(C(C)C)c3c2)c1 | 2.02%
64 | COc1cc(Nc2nccc(Nc3ccc4c(C)n[nH]c4c3)n2)cc2ccccc12 | 2.79%
65 | CC(=O)Nc1cccc(C(=O)Nc2ccc(-c3cccc(-c4nc5cccc(C)c5[nH]4)c3)cc2)c1 | 1.78%
66 | COc1cc(OC)c(OC)cc1C=NN=c1cc(C)[nH]c2ccccc12 | 1.67%
67 | Cn1cncc1CCCN(Cc1ccc(-c2ccc(C(F)(F)F)cc2)cc1)C(=O)Cn1c(CCc2cccc(F)c2F)cc(=O)c2cccnc21 | 2.54%
68 | CC(C)(C)c1cc(C(=O)N2CCN(c3ccc(C(F)(F)F)cn3)CC2)n(Cc2ccc(F)cc2)n1 | -3.19%
69 | Clc1cc(Nc2ncnc3sc(C#C[C@H]4CCCN4)cc23)ccc1OCc1cccnc1Cl | 4.71%
70 | CCc1ccc(OCCCON2C(=N)N=C(N)NC2(C)C)cc1 | 1.92%
71 | COCCNC(=O)c1ccc(OC2CCN(Cc3ccc(F)c(F)c3)CC2)c(Cl)c1 | 1.83%
72 | O=C(Nc1cccc2ccccc12)N1CCC(NS(=O)(=O)c2cccc(C(F)(F)F)c2)CC1 | 0.62%
73 | CN(Cc1cnc2nc(N)nc(N)c2n1)c1ccc(C(=O)N[C@@H](CCC(=O)O)C(=O)O)cc1 | 2.33% and 2.91% and 0.06%
74 | COc1ccc2nccc([C@@H](O)CN3CCC(NC(=O)/C=C/c4cccc(C)c4)CC3)c2c1 | 9.47%
75 | Cc1ccc(-c2cc(C(=O)Nc3ccc(S(=O)(=O)N4CC(C)OC(C)C4)cc3)[nH]n2)c(O)c1 (stereo not given) | 2.68%
76 | COc1ccc(NC(=O)[C@H](Cc2ccccc2)Nc2cc(C)nc(Nc3ccccc3)n2)cc1 | 14.5%
77 | Cn1cc(CN2CCCC(COC(c3ccccc3)c3ccccc3)C2)cn1 (stereo not given) | 2.93%
78 | Cc1nnsc1C(=O)Nc1ccc(-c2ccc(-c3nc4ccccc4[nH]3)s2)cc1 | 1.4%
79 | Cc1[nH]c(C)c(-c2ccc(CCc3cccc(C(F)(F)F)c3)nc2)c(=O)c1Cl | 2.18%
80 | CC(C)C(=O)Nc1c(F)cc(F)cc1CCc1ccc(O)cc1 | 8.12%
